Results: PubChem BioAssay AID1159580 (chemical genetic matrix, 2015)
Where “and” joins values, the source holds several entries; their conditions need not be identical. Equal entries are not always repeated. Out of some 5,500 compounds screened, about 2,000 (36%) were called active. Another 18% or so got no clear call; they are omitted. Cut-off read from the data, not from the text of the source: active = normalized growth mostly below about 0.91 (no sharp cut-off); inconclusive = no clear call, values can overlap the other calls; inactive = mostly above about 0.92. This is one part of the list.

Experiment: chemical genetic growth profiling, strain panel (AID 1159580);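 note: tested at 20 µM; growth read once vehicle control cultures reached saturation at 30 °C; 1 = growth at the plate median or of vehicle wells; lower values mean less growth of the strain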
Details: S. cerevisiae deletion strains, growth OD

Measured: normalized growth

CC(=O)O[C@H]1CC[C@@]2(C)C(C[C@@H](OC(C)=O)[C@@]3(C)C4=CC(=O)O[C@@H](c5ccoc5)[C@]4(C)CCC23)C1(C)C (stereo partly drawn)
active: locus YKL009W, strain mrt4, hits give low values 1.21 [resistant]
inactive: locus YAL021C, strain ccr4, hits give low values 1 | locus YAL026C, strain drs2, hits give low values 1.01 | locus YAL030W, strain snc1, hits give low values 0.999 | locus YBL061C, strain skt5, hits give low values 0.997 | locus YBR009C, strain hhf1, hits give low values 1.02 | locus YBR021W, strain FUR4, hits give low values 0.981 | locus YBR023C, strain chs3, hits give low values 0.996 | locus YBR171W, strain sec66, hits give low values 1 | locus YBR229C, strain ROT2, hits give low values 1.01 | locus YBR231C, strain swc5, hits give low values 1.01 | locus YBR279W, strain paf1, hits give low values 1 | locus YCL011C, strain gbp2, hits give low values 1.01 | locus YCL016C, strain dcc1, hits give low values 1.01 | locus YCL029C, strain bik1, hits give low values 0.989 | locus YCL061C, strain MRC1, hits give low values 0.994 | locus YCL069W, strain vba3, hits give low values 1.02 | locus YCR088W, strain abp1, hits give low values 1 | locus YDL005C, strain med2, hits give low values 1 | locus YDL035C, strain GPR1, hits give low values 1.02 | locus YDL040C, strain nat1, hits give low values 1 | locus YDL074C, strain BRE1, hits give low values 1 | locus YDL101C, strain DUN1, hits give low values 0.999 | locus YDL134C, strain PPH21, hits give low values 1 | locus YDL185W, strain tfp1, hits give low values 1 | locus YDL192W, strain arf1, hits give low values 0.988 | locus YDR001C, strain nth1, hits give low values 1 | locus YDR069C, strain doa4, hits give low values 1.02 | locus YDR101C, strain arx1, hits give low values 1.01 | locus YDR137W, strain rgp1, hits give low values 0.96 | locus YDR150W, strain NUM1, hits give low values 1.01 | locus YDR159W, strain sac3, hits give low values 1 | locus YDR162C, strain NBP2, hits give low values 0.992 | locus YDR195W, strain ref2 1.02 | locus YDR297W, strain sur2, hits give low values 1.02 | locus YDR318W, strain mcm21, hits give low values 0.998 | locus YDR334W, strain swr1, hits give low values 1.01 | locus YDR335W, strain msn5, hits give low values 0.997 | locus YDR388W, hits give low values 1 | locus YDR392W, strain spt3, hits give low values 0.974 | locus YDR502C, strain sam2, hits give low values 0.992 | locus YEL003W, strain gim4, hits give low values 1 | locus YEL037C, strain rad23, hits give low values 1 | locus YEL061C, strain CIN8 (second series), hits give low values 1.01 | locus YEL061C, strain CIN8, hits give low values 1.01 | locus YER015W, strain faa2, hits give low values 0.991 | locus YER016W, strain bim1, hits give low values 0.997 | locus YER110C, hits give low values 0.992 | locus YER111C, strain swi4, hits give low values 1.01 | locus YER155C, strain BEM2 (second series), hits give low values 0.992 | locus YER155C, strain BEM2, hits give low values 1.01 | locus YER167W, strain BCK2, hits give low values 1.01 | locus YFR010W, strain ubp6, hits give low values 1 | locus YGL078C, strain dbp3, hits give low values 0.992 | locus YGL086W, strain mad1, hits give low values 1.01 | locus YGL167C, strain pmr1, hits give low values 1.01 | locus YGL173C, strain kem1, hits give low values 1.01 | locus YGL227W, strain vid30, hits give low values 0.997 | locus YGL240W, strain doc1, hits give low values 1.02 | locus YGL248W, strain PDE1, hits give low values 1 | locus YGL253W, strain hxk2, hits give low values 1 | locus YGR078C, strain PAC10, hits give low values 0.988 | locus YGR135W, strain pre9, hits give low values 0.975 | locus YGR229C, strain SMI1, hits give low values 1 | locus YGR252W, strain gcn5, hits give low values 0.929 | locus YHR013C, strain ard1, hits give low values 0.978 | locus YHR027C, strain rpn1, hits give low values 1.01 | locus YHR030C, strain SLT2, hits give low values 0.955 | locus YHR079C, strain IRE1 (second series), hits give low values 0.993 | locus YHR079C, strain IRE1, hits give low values 0.98 | locus YHR094C, strain hxt1, hits give low values 0.998 | locus YHR129C, strain ARP1, hits give low values 1.01 | locus YHR142W, strain chs7, hits give low values 1 | locus YHR200W, strain rpn10, hits give low values 0.994 | locus YIL066C, strain RNR3, hits give low values 1.02 | locus YIL073C, strain SPO22, hits give low values 1.02 | locus YIL125W, strain kgd1, hits give low values 1.01 | locus YIR030C, strain dcg1, hits give low values 0.991 | locus YJL092W, strain hpr5, hits give low values 0.996 | locus YJL095W, strain BCK1 (second series), hits give low values 0.99 | locus YJL095W, strain BCK1, hits give low values 0.985 and 0.949 | locus YJL115W, strain asf1, hits give low values 0.993 | locus YJL129C, strain trk1, hits give low values 0.99 | locus YJL134W, strain LCB3, hits give low values 1.01 | locus YJL154C, strain vps35, hits give low values 0.994 | locus YJL164C, strain tpk1, hits give low values 1.01 | locus YJL166W, strain qcr8, hits give low values 1.02 | locus YJL168C, strain set2, hits give low values 0.986 | locus YJL187C, strain SWE1 (second series), hits give low values 0.997 | locus YJL187C, strain SWE1, hits give low values 1.01 | locus YJR066W, strain TOR1, hits give low values 0.9 | locus YJR075W, strain HOC1, hits give low values 1.01 | locus YKL068W, hits give low values 0.984 | locus YKL085W, strain MDH1 (second series), hits give low values 1.02 | locus YKL085W, strain MDH1, hits give low values 1.02 | locus YKL160W, strain elf1, hits give low values 1 | locus YKL190W, strain CNB1, hits give low values 1 | locus YKR001C, strain vps1, hits give low values 0.983 | locus YKR026C, strain gcn3, hits give low values 1.01 | locus YKR091W, strain srl3, hits give low values 1 | locus YLL001W, strain dnm1, hits give low values 1.01 | locus YLL026W, hits give low values 0.995 | locus YLL041C, strain sdh2, hits give low values 0.987 | locus YLR027C, strain aat2, hits give low values 1 | locus YLR039C, strain RIC1, hits give low values 0.985 | locus YLR058C, strain SHM2, hits give low values 1.01 | locus YLR102C, strain apc9, hits give low values 0.997 | locus YLR113W, strain HOG1, hits give low values 0.966 | locus YLR221C, strain rsa3, hits give low values 1.02 | locus YLR258W, strain gsy2, hits give low values 0.995 | locus YLR262C, strain YPT6 (second series), hits give low values 0.979 | locus YLR262C, strain YPT6, hits give low values 1.02 | locus YLR268W, strain sec22, hits give low values 1.01 | locus YLR320W, strain mms22, hits give low values 0.999 | locus YLR342W, strain FKS1, hits give low values 1 | locus YLR357W, strain rsc2, hits give low values 1.01 | locus YLR370C, strain arc18, hits give low values 1.02 | locus YLR371W, strain rom2, hits give low values 1 | locus YLR384C, strain iki3, hits give low values 0.987 | locus YLR418C, strain cdc73, hits give low values 0.954 | locus YML016C, strain PPZ1, hits give low values 1.01 | locus YML032C, strain rad52, hits give low values 0.985 | locus YML120C, strain ndi1, hits give low values 1.02 | locus YML124C, strain tub3, hits give low values 0.987 | locus YMR058W, strain fet3, hits give low values 1 | locus YMR078C, strain ctf18, hits give low values 0.981 | locus YMR125W, strain sto1, hits give low values 0.99 | locus YMR129W, hits give low values 1 | locus YMR205C, strain PFK2, hits give low values 1.01 | locus YMR223W, strain ubp8, hits give low values 0.983 | locus YMR231W, strain pep5, hits give low values 0.991 | locus YMR263W, strain SAP30, hits give low values 1.01 | locus YMR307W, strain GAS1, hits give low values 1.03 | locus YNL067W, strain RPL9B, hits give low values 0.997 | locus YNL071W, strain lat1, hits give low values 1.01 | locus YNL153C, strain GIM3, hits give low values 0.999 | locus YNL183C, strain NPR1, hits give low values 0.935 | locus YNL209W, strain ssb2, hits give low values 1.02 | locus YNL233W, strain BNI4, hits give low values 1.02 | locus YNL248C, strain rpa49, hits give low values 1.01 | locus YNL250W, strain rad50, hits give low values 0.995 | locus YNL271C, strain bni1, hits give low values 1 | locus YNL298W, strain CLA4, hits give low values 1.01 | locus YNL307C, strain MCK1, hits give low values 0.995 | locus YNL322C, strain KRE1 (second series), hits give low values 0.987 | locus YNL322C, strain KRE1, hits give low values 1.01 | locus YNR049C, strain mso1, hits give low values 1.01 | locus YNR052C, strain pop2, hits give low values 0.987 | locus YOL006C, strain TOP1, hits give low values 0.965 | locus YOL012C, strain htz1 1.15 | locus YOL147C, strain pex11, hits give low values 1 | locus YOR001W, strain rrp6, hits give low values 1.01 | locus YOR061W, strain CKA2, hits give low values 1.01 | locus YOR069W, strain VPS5, hits give low values 1 | locus YOR070C, strain gyp1, hits give low values 1.01 | locus YOR080W, strain dia2, hits give low values 1 | locus YOR083W, strain WHI5, hits give low values 1 | locus YOR106W, strain vam3, hits give low values 1.03 | locus YOR136W, strain idh2, hits give low values 0.992 | locus YOR144C, strain elg1, hits give low values 0.995 | locus YOR184W, strain ser1, hits give low values 1.01 | locus YOR231W, strain MKK1, hits give low values 0.957 | locus YOR265W, strain rbl2, hits give low values 1.02 | locus YOR270C, strain vph1, hits give low values 0.886 | locus YOR290C, strain snf2, hits give low values 0.998 | locus YOR316C, strain cot1, hits give low values 0.997 | locus YPL051W, strain arl3, hits give low values 0.997 | locus YPL055C, strain LGE1, hits give low values 1.03 | locus YPL078C, strain atp4, hits give low values 1.01 | locus YPL106C, strain sse1, hits give low values 1.02 | locus YPL240C, strain hsp82, hits give low values 0.998 | locus YPL241C, strain CIN2, hits give low values 1 | locus YPL256C, strain CLN2, hits give low values 0.96 | locus YPR119W, strain clb2, hits give low values 0.992 | locus YPR141C, strain kar3, hits give low values 0.99 | locus YPR163C, strain tif3, hits give low values 0.989 | locus YPR167C, strain met16, hits give low values 0.985 | strain wtn01, hits give low values 0.993
